Measured values as given in PubChem BioAssay (NCATS).
Inconclusive results are not listed. Entries that show only a call come without a potency. Active and inactive are the calls of the source. Unless noted, calls come from the whole dose curve; as a rule, active = well fitted inhibition curve with a large enough effect; inconclusive = small, poorly fitted or top-dose-only effect; inactive = no such curve, though single readings can be large or run the other way.

Experiment: qHTS profiling of the MIPE4 collection as inhibitors of Plasmodium falciparum (DD2) proliferation (Rep 2) (AID 743346; call rule not given here)
Conditions: P. falciparum Dd2 in erythrocytes, SYBR Green DNA, 72 h; at 28.5 µM unless noted
In short: (§1)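 Parasite DNA was quantified by SYBR Green I fluorescence (ex 485, em 535 nm) after overnight lysis in saponin/Triton buffer at room temperature. Cultures at 0.3% parasitemia and 2.5% hematocrit were first exposed to compound for 72 h at 37 C; signals were normalised to artemisinin (0.29 uM) and vehicle wells.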

Compound | parasite growth, % of control (lower = inhibition) [%]
Clc1ccc(CCC(Cn2ccnc2)Sc2c(Cl)cccc2Cl)cc1 (stereo not given) | 10.3
Nc1ncnc2c1ncn2[C@@H]1O[C@H](CO)C[C@@H]1O | 57.5
COc1ccc(Cc2nccc3cc(OC)c(OC)cc23)cc1OC | 18.7
Cn1c(N2CCCCS2(=O)=O)nc(C(=O)NCc2ccc(F)cc2)c(O)c1=O | 83.1
C[C@@H]1CCN(C(=O)CC#N)C[C@H]1N(C)c1ncnc2[nH]ccc12 | 93.5

Experiment: qHTS profiling of the MIPE4 collection as inhibitors of Plasmodium falciparum (HB3) proliferation (AID 743347; call rule not given here)
Conditions: P. falciparum HB3 in erythrocytes, SYBR Green DNA, 72 h; at 28.5 µM unless noted
In short: as §1

Compound | growth, % of control
Clc1ccc(CCC(Cn2ccnc2)Sc2c(Cl)cccc2Cl)cc1 (stereo not given) | 3.43%
Nc1ncnc2c1ncn2[C@@H]1O[C@H](CO)C[C@@H]1O | 79%
C[C@@H](O)[C@H]1C(=O)N2C(C(=O)O)=C(S[C@@H]3CN[C@H](C(=O)N(C)C)C3)[C@H](C)[C@H]12 | 61.4% [at 9.64 µM]
COc1ccc(Cc2nccc3cc(OC)c(OC)cc23)cc1OC | 2.71%
Cn1c(N2CCCCS2(=O)=O)nc(C(=O)NCc2ccc(F)cc2)c(O)c1=O | 62.6%
C[C@@H]1CCN(C(=O)CC#N)C[C@H]1N(C)c1ncnc2[nH]ccc12 | 74.7%

Experiment: High-throughput drug toxicity screening in the BPDCN cell line Cal-1 (AID 1224825; call rule not given here;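 note: cells exposed to compounds for 48 h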)
Conditions: Cal-1 BPDCN cell viability, qHTS; at 45.8 µM (top of the series) unless noted
In short: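 Viability of the BPDCN line Cal-1 is measured as ATP-based luminescence (CellTiter-Glo) following 48 h incubation with compounds. Percent activity uses DMSO-treated wells as 100% and 9.2 uM bortezomib as 0%.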

Compound | viability (% of control)
Clc1ccc(CCC(Cn2ccnc2)Sc2c(Cl)cccc2Cl)cc1 (stereo not given) | 67.7%
Nc1ncnc2c1ncn2[C@@H]1O[C@H](CO)C[C@@H]1O | 39.8%
COc1cc2ncnc(Nc3ccc(F)c(Cl)c3)c2cc1OCCCN1CCOCC1 | 4.41% [at 92.2 µM]
COc1ccc(Cc2nccc3cc(OC)c(OC)cc23)cc1OC | 96.9%
Cn1c(N2CCCCS2(=O)=O)nc(C(=O)NCc2ccc(F)cc2)c(O)c1=O | 96.9%
C[C@@H]1CCN(C(=O)CC#N)C[C@H]1N(C)c1ncnc2[nH]ccc12 | 110%

Experiment: qHTS assay for measurement of the activity of small molecule inhibitors on Zika virus induced Caspase-3 activity in human iPSC derived neural progenitor cells (hNPCs) (AID 1224857); note: nearly all actives have a fitted effect of over 65% in size
Conditions: hNPCs ZIKV-induced caspase-3/7, Caspase-Glo luminescence, 6 h; series mostly up to 45.7 µM
In short: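 Human iPSC-derived neural progenitor cells pretreated 1 hr with compounds, then infected with Zika virus (2 FFU/cell) for 6 hours at 37 C. Caspase-3/7 measured by Caspase-Glo luminescence; % inhibition calculated from induction scaled to uninfected (0%) and infected (100%) wells.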

Compound | Potency
COc1ccccc1N1CCN(CCCNc2cc(=O)n(C)c(=O)n2C)CC1 | inactive
CC(=O)c1ccc(S(=O)(=O)NC(=O)NC2CCCCC2)cc1 | inactive
O=C1NCC2(CCN(CCc3ccccc3)CC2)O1 | inactive
CC[C@]1(O)C[C@@H]2CN(CCc3c([nH]c4ccccc34)[C@@](C(=O)OC)(c3cc4c(cc3OC)N(C)[C@H]3[C@@](O)(C(=O)OC)[C@H](OC(C)=O)[C@]5(CC)C=CCN6CC[C@]43[C@@H]65)C2)C1 | inactive
COC(=O)[C@@H]1[C@H]2C[C@H]3c4[nH]c5ccccc5c4CCN3C[C@@H]2CC[C@@H]1O | inactive
NC(N)=Nc1nc(CSCC/C(N)=N/S(N)(=O)=O)cs1 | inactive
CC(=O)O[C@]1(C(C)=O)CC[C@H]2[C@@H]3C=C(Cl)C4=CC(=O)[C@@H]5C[C@@H]5[C@]4(C)[C@H]3CC[C@@]21C | inactive
CC(C)NCC(O)COc1cccc2[nH]ccc12 (stereo not given) | inactive
O=C(NCCN1CCOCC1)c1ccc(Cl)cc1 | inactive
CC/C(=C(\c1ccccc1)c1ccc(OCCN(C)C)cc1)c1ccccc1 | inactive
O=C(O)c1cc(-c2ccccc2)nc2ccccc12 | inactive
C[C@@H](O)[C@H]1C(=O)N2C(C(=O)O)=C(S[C@@H]3CN[C@H](C(=O)N(C)C)C3)[C@H](C)[C@H]12 | inactive
CC(=O)CCCCn1c(=O)c2c(ncn2C)n(C)c1=O | inactive
Clc1ccc(Cn2c(CN3CCCC3)nc3ccccc32)cc1 | inactive
O=C(O)CCc1nc(-c2ccccc2)c(-c2ccccc2)o1 | inactive
CCN(CC)CCNC(=O)c1ccc(N)cc1 | inactive
CCCNC(=O)NS(=O)(=O)c1ccc(Cl)cc1 | inactive
CCCCC1C(=O)N(c2ccccc2)N(c2ccccc2)C1=O | inactive
CCN(CC)C(=O)c1ccc(O)c(OC)c1 | inactive
CCN1CCC[C@H]1CNC(=O)c1cc(S(N)(=O)=O)ccc1OC | inactive
NC(=S)c1ccc[n+]([C@@H]2O[C@@H](COP(=O)([O-])OP(=O)(O)OC[C@H]3O[C@@H](n4cnc5c(N)ncnc54)[C@H](OP(=O)(O)O)C3O)C(O)C2O)c1 (stereo not given in full) | inactive
CC1=C(/C=C/C(C)=C/C=C/C(C)=C/C(=O)Nc2ccc(O)cc2)C(C)(C)CCC1 | inactive
CC(C)(C)c1ccc(C(O)CCCN2CCC(C(O)(c3ccccc3)c3ccccc3)CC2)cc1 (stereo not given) | inactive
O=C(O)Cc1cccc2ccccc12 | inactive
NCCS | inactive
Nc1ncnc2c1ncn2[C@@H]1O[C@H](COP(=O)(O)OP(=O)(O)OP(=O)(O)OP(=O)(O)OC[C@@H]2O[C@H](n3cnc4c(N)ncnc43)[C@@H](O)C2O)C(O)[C@H]1O (stereo not given in full) | inactive
C[N+](C)(C)CCCCCC[N+](C)(C)C | inactive
CN(C)CCC(c1ccccc1)c1ccccn1 (stereo not given) | inactive
